From PubChem BioAssay AID1159580 (chemical genetic matrix, 2015)
Values joined by “and” are separate entries in the source; they are usually repeats but may differ in a detail not shown here. Equal entries are not always repeated. Screen size: about 5,500 compounds; about 2,000 (36%) were called active. About 18% were inconclusive and are not listed. Rule as the data show it: active = normalized growth mostly below about 0.91 (no sharp cut-off); inconclusive = no clear call, values can overlap the other calls; inactive = mostly above about 0.92. The list shows a part of the results.

Assay: chemical genetic growth profiling, strain panel (AID 1159580);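 also: tested at 20 µM; growth read once vehicle control cultures reached saturation at 30 °C; 1 = growth at the plate median or of vehicle wells; lower values mean less growth of the strain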
Settings: S. cerevisiae deletion strains, growth OD
[1] = locus YDR150W, strain NUM1, hits give low values
[2] = locus YMR307W, strain GAS1, hits give low values
[3] = locus YNL128W, strain TEP1, hits give low values
[4] = locus YNL153C, strain GIM3, hits give low values
[5] = locus YPL055C, strain LGE1, hits give low values
[6] = locus YHR030C, strain SLT2, hits give low values
[7] = locus YHR079C, strain IRE1, hits give low values
[8] = locus YJL095W, strain BCK1, hits give low values
[9] = locus YJR066W, strain TOR1, hits give low values
[10] = locus YLR113W, strain HOG1, hits give low values
[11] = locus YNL183C, strain NPR1, hits give low values
[12] = locus YOR231W, strain MKK1, hits give low values
[13] = locus YPL256C, strain CLN2, hits give low values

Measured: normalized growth

O=c1[nH]c2cc(Cl)ccc2c(O)c1-c1ccc(Oc2ccccc2)cc1
inactive: locus YAL040C, strain CLN3, hits give low values 1 | locus YCL061C, strain MRC1 (second series), hits give low values 0.993 | [1] 0.992 | locus YDR363W, strain ESC2, hits give low values 1 | locus YER002W, strain NOP16, hits give low values 1.01 | locus YGR078C, strain PAC10, hits give low values 1.01 | locus YJR075W, strain HOC1, hits give low values 0.987 | locus YMR263W, strain SAP30, hits give low values 0.999 | [2] 0.983 | [3] 1.02 | [4] 1.03 | locus YNL175C, strain NOP13, hits give low values 1 | locus YNL197C, strain WHI3, hits give low values 1.01 | locus YNL224C, strain SQS1, hits give low values 1 | locus YNL322C, strain KRE1, hits give low values 0.988 | locus YOR083W, strain WHI5 (second series), hits give low values 0.99 | [5] 1.01

O=C(O)c1cc(O)c2c(c1)[C@@H]([C@@H]1c3cc(C(=O)O)cc(O)c3C(=O)c3c(O[C@H]4O[C@H](CO)[C@@H](O)[C@H](O)[C@H]4O)cccc31)c1cccc(O[C@H]3O[C@H](CO)[C@@H](O)[C@H](O)[C@H]3O)c1C2=O
inactive: [6] 1.09 | [7] 1.08 | [8] 1.02 | [9] 1 | [10] 1.06 | [11] 1.02 | [12] 1.05 | [13] 1.08

O=C(O)c1cc(O)c2c(c1)[C@@H]([C@H]1c3cc(C(=O)O)cc(O)c3C(=O)c3c(O[C@H]4O[C@H](CO)[C@@H](O)[C@H](O)[C@H]4O)cccc31)c1cccc(O[C@H]3O[C@H](CO)[C@@H](O)[C@H](O)[C@H]3O)c1C2=O
active: locus YDR195W, strain ref2 1.17 [resistant] | locus YEL037C, strain rad23, hits give low values 1.09 [resistant] | locus YJL095W, strain BCK1 (second series), hits give low values 1.12 [resistant] | locus YLR357W, strain rsc2, hits give low values 1.28 [resistant] | locus YOR070C, strain gyp1, hits give low values 1.08 [resistant] | locus YOR080W, strain dia2, hits give low values 1.13 [resistant]
inactive: locus YAL013W, strain DEP1, hits give low values 1.02 | locus YAL021C, strain ccr4, hits give low values 0.983 | locus YAL026C, strain drs2, hits give low values 1.01 | locus YAL030W, strain snc1, hits give low values 1.02 | locus YBL061C, strain skt5, hits give low values 1.01 | locus YBR009C, strain hhf1, hits give low values 1.04 | locus YBR021W, strain FUR4, hits give low values 1.02 | locus YBR023C, strain chs3, hits give low values 1.02 | locus YBR171W, strain sec66, hits give low values 1.02 | locus YBR229C, strain ROT2, hits give low values 1.01 | locus YBR231C, strain swc5, hits give low values 1.02 | locus YBR279W, strain paf1, hits give low values 1.01 | locus YCL011C, strain gbp2, hits give low values 1.02 | locus YCL016C, strain dcc1, hits give low values 1.02 | locus YCL029C, strain bik1, hits give low values 1 | locus YCL061C, strain MRC1, hits give low values 0.987 | locus YCL069W, strain vba3, hits give low values 1.01 | locus YCR088W, strain abp1, hits give low values 1.02 | locus YDL005C, strain med2, hits give low values 1 | locus YDL035C, strain GPR1, hits give low values 1.02 | locus YDL040C, strain nat1, hits give low values 1.04 | locus YDL074C, strain BRE1, hits give low values 1.04 | locus YDL101C, strain DUN1, hits give low values 1.01 | locus YDL134C, strain PPH21, hits give low values 1.01 | locus YDL185W, strain tfp1, hits give low values 1.01 | locus YDL192W, strain arf1, hits give low values 0.995 | locus YDR001C, strain nth1, hits give low values 1.04 | locus YDR069C, strain doa4, hits give low values 1.01 | locus YDR101C, strain arx1, hits give low values 0.98 | locus YDR137W, strain rgp1, hits give low values 0.953 | [1] 1.02 | locus YDR159W, strain sac3, hits give low values 1.02 | locus YDR162C, strain NBP2, hits give low values 1.02 | locus YDR297W, strain sur2, hits give low values 1.02 | locus YDR318W, strain mcm21, hits give low values 1.01 | locus YDR334W, strain swr1, hits give low values 1.05 | locus YDR335W, strain msn5, hits give low values 1.02 | locus YDR388W, hits give low values 1 | locus YDR392W, strain spt3, hits give low values 0.93 | locus YDR502C, strain sam2, hits give low values 0.995 | locus YEL003W, strain gim4, hits give low values 1.02 | locus YEL061C, strain CIN8 (second series), hits give low values 1.05 | locus YEL061C, strain CIN8, hits give low values 1.01 | locus YER015W, strain faa2, hits give low values 1.01 | locus YER016W, strain bim1, hits give low values 1.02 | locus YER110C, hits give low values 1 | locus YER155C, strain BEM2 (second series), hits give low values 1.01 | locus YER155C, strain BEM2, hits give low values 1.01 | locus YER167W, strain BCK2, hits give low values 1.01 | locus YFR010W, strain ubp6, hits give low values 1.02 | locus YGL078C, strain dbp3, hits give low values 0.993 | locus YGL086W, strain mad1, hits give low values 1 | locus YGL167C, strain pmr1, hits give low values 1.03 | locus YGL173C, strain kem1, hits give low values 1.02 | locus YGL227W, strain vid30, hits give low values 1.05 | locus YGL240W, strain doc1, hits give low values 0.989 | locus YGL248W, strain PDE1, hits give low values 1.02 | locus YGL253W, strain hxk2, hits give low values 1.02 | locus YGR135W, strain pre9, hits give low values 1.01 | locus YGR252W, strain gcn5, hits give low values 0.949 | locus YHR013C, strain ard1, hits give low values 1.06 | locus YHR027C, strain rpn1, hits give low values 1.05 | [6] 1.01 and 0.986 | locus YHR079C, strain IRE1 (second series), hits give low values 1 | [7] 0.981 | locus YHR094C, strain hxt1, hits give low values 0.999 | locus YHR129C, strain ARP1, hits give low values 1.01 | locus YHR142W, strain chs7, hits give low values 1.09 | locus YHR200W, strain rpn10, hits give low values 0.991 | locus YIL066C, strain RNR3, hits give low values 1.02 | locus YIL073C, strain SPO22, hits give low values 1.06 | locus YIL125W, strain kgd1, hits give low values 1 | locus YIR030C, strain dcg1, hits give low values 0.999 | locus YJL092W, strain hpr5, hits give low values 1.01 | [8] 1.03 and 0.978 | locus YJL129C, strain trk1, hits give low values 1.04 | locus YJL134W, strain LCB3, hits give low values 1.02 | locus YJL154C, strain vps35, hits give low values 1.02 | locus YJL164C, strain tpk1, hits give low values 1 | locus YJL166W, strain qcr8, hits give low values 0.958 | locus YJL168C, strain set2, hits give low values 1.02 | locus YJL187C, strain SWE1 (second series), hits give low values 1.02 | locus YJL187C, strain SWE1, hits give low values 1.01 | locus YJR043C, strain POL32, hits give low values 1 | [9] 0.934 | locus YKL009W, strain mrt4, hits give low values 1.11 | locus YKL068W, hits give low values 1.01 | locus YKL085W, strain MDH1 (second series), hits give low values 1.03 | locus YKL085W, strain MDH1, hits give low values 1.03 | locus YKL160W, strain elf1, hits give low values 0.993 | locus YKR001C, strain vps1, hits give low values 1.02 | locus YKR026C, strain gcn3, hits give low values 1.02 | locus YLL001W, strain dnm1, hits give low values 1.02 | locus YLL026W, hits give low values 1.02 | locus YLL041C, strain sdh2, hits give low values 1.01 | locus YLR027C, strain aat2, hits give low values 1.02 | locus YLR039C, strain RIC1, hits give low values 1.03 | locus YLR058C, strain SHM2, hits give low values 1.01 | locus YLR102C, strain apc9, hits give low values 1 | [10] 1.01 | locus YLR221C, strain rsa3, hits give low values 0.986 | locus YLR258W, strain gsy2, hits give low values 0.99 | locus YLR262C, strain YPT6 (second series), hits give low values 0.979 | locus YLR262C, strain YPT6, hits give low values 1.1 | locus YLR268W, strain sec22, hits give low values 0.998 | locus YLR320W, strain mms22, hits give low values 1.03 | locus YLR330W, strain CHS5, hits give low values 1.01 | locus YLR342W, strain FKS1 (second series), hits give low values 0.985 | locus YLR342W, strain FKS1, hits give low values 1.04 | locus YLR370C, strain arc18, hits give low values 1 | locus YLR371W, strain rom2, hits give low values 0.999 | locus YLR384C, strain iki3, hits give low values 1.02 | locus YLR418C, strain cdc73, hits give low values 0.993 | locus YML016C, strain PPZ1, hits give low values 1.01 | locus YML032C, strain rad52, hits give low values 0.998 | locus YML120C, strain ndi1, hits give low values 1.01 | locus YML124C, strain tub3, hits give low values 0.997 | locus YMR058W, strain fet3, hits give low values 1.03 | locus YMR078C, strain ctf18, hits give low values 1 | locus YMR125W, strain sto1, hits give low values 1.02 | locus YMR129W, hits give low values 1.04 | locus YMR205C, strain PFK2, hits give low values 0.958 | locus YMR223W, strain ubp8, hits give low values 0.997 | locus YMR231W, strain pep5, hits give low values 1.01 | [2] 1 | locus YNL067W, strain RPL9B, hits give low values 1.01 | locus YNL071W, strain lat1, hits give low values 1.03 | [3] 1.05 | [4] 1 | [11] 0.937 | locus YNL209W, strain ssb2, hits give low values 1.01 | locus YNL233W, strain BNI4, hits give low values 1.01 | locus YNL248C, strain rpa49, hits give low values 1 | locus YNL250W, strain rad50, hits give low values 1.02 | locus YNL271C, strain bni1, hits give low values 1 | locus YNL298W, strain CLA4, hits give low values 0.993 | locus YNL307C, strain MCK1, hits give low values 1.01 | locus YNL322C, strain KRE1 (second series), hits give low values 1.02 | locus YNR049C, strain mso1, hits give low values 1.05 | locus YNR052C, strain pop2, hits give low values 0.978 | locus YOL006C, strain TOP1, hits give low values 1.04 | locus YOL012C, strain htz1 0.926 | locus YOL147C, strain pex11, hits give low values 1 | locus YOR001W, strain rrp6, hits give low values 1.04 | locus YOR061W, strain CKA2, hits give low values 1.02 | locus YOR069W, strain VPS5, hits give low values 1.02 | locus YOR083W, strain WHI5, hits give low values 0.957 | locus YOR106W, strain vam3, hits give low values 0.979 | locus YOR136W, strain idh2, hits give low values 1.01 | locus YOR144C, strain elg1, hits give low values 1.01 | locus YOR184W, strain ser1, hits give low values 1.02 | [12] 0.988 | locus YOR265W, strain rbl2, hits give low values 1.01 | locus YOR270C, strain vph1, hits give low values 1.05 | locus YOR290C, strain snf2, hits give low values 0.997 | locus YOR316C, strain cot1, hits give low values 1 | locus YPL051W, strain arl3, hits give low values 0.995 | [5] 1.01 | locus YPL078C, strain atp4, hits give low values 0.979 | locus YPL106C, strain sse1, hits give low values 0.977 | locus YPL240C, strain hsp82, hits give low values 0.993 | locus YPL241C, strain CIN2, hits give low values 1.02 | [13] 1.03 | locus YPR119W, strain clb2, hits give low values 1 | locus YPR141C, strain kar3, hits give low values 1 | locus YPR163C, strain tif3, hits give low values 1.01 | locus YPR167C, strain met16, hits give low values 0.99 | strain wtn01, hits give low values 1.01
